The sequences below were run on PPARg:RXRa DBDmut IVT, anti-RXR (DBD mutation: RXRa K156A/R161A, NR concentration 270 nM, RXRa partner concentration 90 nM) (assay: PBM binding z-score (relative to random genomic background probes); higher = stronger binding; sequences stand for … in GC…GCGATTGACAGCGTAGAATGAAGG).
Summary of the method: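 Random background probes are the reference for binding z-scores. These scores derive from regression-normalized fluorescence on custom Agilent 4×180K protein-binding microarrays incubated 1 h with ligand-free nuclear receptor dimers. Binding was detected with antibodies against each partner (one per run).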
For CCACGGAGGACAGAAGGTCAGAGCTGTCCGCTTT, the PBM binding z-score was 0.376.
ATCTCGAGGTAAAGTTCAGTGAAAGATCGATAGA showed a PBM binding z-score of 0.243.
Work on CCAGACAGGTGTAAGGTAACTCAGTCTGGTACGC yielded a PBM binding z-score of -0.423.
In the case of CGAACTAGGTCATCCAGGACAGTGTATACATTGA, the PBM binding z-score is reported as 8.32.
CGAACTAGGTCATCCAGGGCAGTGAATACATTGA was tested, and the PBM binding z-score was 8.06.
For GCTTTCGGGTCAAAGGTTATAGCATGAATAGAAT, the PBM binding z-score was 3.82.
In the case of GCGACTGGGGTAAAGCAGGTTACCATAAGGTTGG, the PBM binding z-score is reported as 3.33.
Sequence AGAATGAGGTTATGAAGATCAGGGAATTGCGGTC has a PBM binding z-score of 3.44.
With GGAACGAGGGAAAAGTTGATAGCATCTGTCGACG the PBM binding z-score was -0.174.
ATATGTAGGTTAGCTGGGTTCATTCAGACTAGGC gave a PBM binding z-score of 6.03.
AGAATGAGGTTATAAGTAGATCAGGGAAGAAAGT was tested, and the PBM binding z-score was 3.03.
TCTAGCAGGCCAAAGGGTCACTCAAGAGGTACGG showed a PBM binding z-score of 1.61.
For GCGACTGGGGCAAAGCAAGTTACCATAAGGTTGG, the PBM binding z-score was 4.67.
GTACCAAGGTGAATAGGACGTTGATGAGTAGGCG was tested, and the PBM binding z-score was 1.26.
TCAAGTAGGTTACCAATGGGGCATTCAGCTTTCT was tested, and the PBM binding z-score was 6.09.
For TCATATAGGTACTACAGGTGAAAGTCGGCATCTA, the PBM binding z-score was 2.86.
TCATATAAGTAAACAGGTGAAAGTCCGTAAGTTA showed a PBM binding z-score of 3.11.
With TCATGTAGGTAAATGCTAGGTGAAAGTCCGATCT the PBM binding z-score was 4.15.
CCTTACGGGTCACGAGGTTATAGGACGACGAGCG was tested, and the PBM binding z-score was 4.3.
Work on ATATCAAGGTGATCGTGAGGTCGTTGATACTAAC yielded a PBM binding z-score of 1.67.
TAGCCTAGGTCATGCGGGCCACTATAGTGTCGGC showed a PBM binding z-score of 1.87.
In the case of GTACCAAGGTGAAGAGGTCGTTGATGAGTAGGCG, the PBM binding z-score is reported as 1.79.

Reference: the supplement of paper PMC6555819
